RORg inh: ROR gamma (mouse) transcription inhibition; P51450; Drosophila S2 Gal4-RORgamma UAS-luciferase reporter, 20 h; Potency, µM (doses to about 53.6 µM), without a hit: at the highest dose activity change, negative = inhibition, actives largely listed as inhibitors; 5.4% of 310,000 active; further: potency means the concentration at half of the fitted maximal effect; on the % scale 0 is the no-effect control and ±100 the full control effect; nearly all actives have a fitted effect of over 60% in size
Target sequence (P51450 whole entry, looked up, the tested form may be a part): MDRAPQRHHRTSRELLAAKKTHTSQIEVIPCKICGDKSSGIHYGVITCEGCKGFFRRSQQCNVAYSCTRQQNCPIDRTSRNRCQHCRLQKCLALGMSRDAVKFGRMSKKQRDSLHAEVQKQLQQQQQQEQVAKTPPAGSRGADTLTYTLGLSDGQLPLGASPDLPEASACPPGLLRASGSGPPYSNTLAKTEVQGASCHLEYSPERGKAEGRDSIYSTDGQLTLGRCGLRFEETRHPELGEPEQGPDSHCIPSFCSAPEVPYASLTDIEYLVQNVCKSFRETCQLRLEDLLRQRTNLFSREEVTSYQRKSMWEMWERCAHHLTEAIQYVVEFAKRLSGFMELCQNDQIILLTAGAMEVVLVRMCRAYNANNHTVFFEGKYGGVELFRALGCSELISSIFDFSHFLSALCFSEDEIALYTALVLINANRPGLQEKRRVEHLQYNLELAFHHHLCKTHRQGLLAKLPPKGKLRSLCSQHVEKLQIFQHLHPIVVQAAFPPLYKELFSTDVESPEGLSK
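In this cell-based reporter format, copper sulfate (700 uM final) drives Gal4–ROR gamma fusion expression from a metallothionein promoter in Drosophila Schneider cells; compounds preincubated 1 hr, reporter read after 20 hr at ambient temperature.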
MCF10A rereplic: inducers of DNA re-replication in MCF 10A breast cells; MCF 10A DNA re-replication, Hoechst nuclear intensity, 48 h; Potency, µM (series often up to 46.1 µM), without a hit: at the highest dose activity, positive = re-replication, most hits filed as activators; 2.9% of 350,000 active; AID 624296; further: potency means the concentration at half of the fitted maximal effect; % of control where 0% means no effect; nearly all actives have a fitted effect of over 50% in size
Gal4-VP16 FLuc: inhibits Gal4-VP16 luciferase reporter, ROR gamma counter-screen; 3.5% of 310,000 active; Potency, µM (series often up to 53.6 µM), without a hit: at the top dose activity, negative = inhibition, actives largely listed as inhibitors; Drosophila S2 Gal4-VP16 UAS-luciferase, luminescence, 20 h; AID 2546;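 further: Gal4-VP16 expression switched on by copper sulfate through the metallothionein promoter; potency means the concentration at half of the fitted maximal effect; on the % scale 0 is the no-effect control and ±100 the full control effect; nearly all actives have a fitted effect of over 50% in size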
SW480 rereplic: induces DNA re-replication in SW480 colon adenocarcinoma cells | SW480 DNA re-replication, Hoechst DNA content imaging, 48 h | Potency, µM (highest dose often 46.1 µM), inactives show at the top dose re-replication activation, hits mostly activators | 1.8% of 340,000 active | AID 624297; further: potency means the concentration at half of the fitted maximal effect; % of control where 0% means no effect; nearly all actives have a fitted effect of over 55% in size
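Hoechst fluorescence of nuclei (405 nm excitation, 500-530 nm emission) measured by plate-scanning imager after 48 hr compound exposure at 37 C; re-replication scored as increased number of nuclei with elevated intensity.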
IL1B secr inh: inhibitors of inflammasome signaling (IL-1 beta secretion); THP-1 LPS/ATP IL-1B secretion, AlphaLISA, 16 h; hits give low values; activity change, % at 57.5 µM; 4.7% of 360,000 active; in the data active means activity change below about -50%; inconclusive means mostly about -30% to -49%; further: on the % scale 0 is the no-effect control and ±100 the full control effect
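THP-1 cells pretreated 1 hr with compounds (up to 57.5 uM final), then stimulated with LPS (250 ng/mL final) plus ATP (1.25 mM final); secreted IL-1B measured by AlphaLISA after 16 hr, decreased signal indicating inhibition.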
Starred values were filed as active, the others as inactive; ? = inconclusive; nt = not tested or not shown; [ ] = dose if it differs, or a comment. Hits are enriched below; roughly 11% of the tested compounds scored in any of these assays. Unless noted, the call rests on the fitted dose curve; in most records, active means well fitted curve in the direction sought with a large enough effect; inconclusive means small, poorly fitted or top-dose-only effect, or another doubt; inactive means no such curve, though single readings can be large; an effect the other way counts as inactive or inconclusive.

SMILES	RORg inh	MCF10A rereplic	Gal4-VP16 FLuc	SW480 rereplic	IL1B secr inh
COc1ccc2ccccc2c1/C=N\NC(=O)c1cccnc1	nt	18.4µM*	nt	3.66µM*	13.1
CCn1nc(NC(C)=O)c2cc3ccc(C)cc3nc21	1.0%	?	2.6%	10.4%	-20.2
C/C(=N\NC(=O)c1cc(-c2ccc(C)s2)nc2ccccc12)c1cccnc1	?	12.8%	?	9.3%	-53.4*
COC(=O)Cc1ccc(NC(=O)c2ccccc2Br)cc1	-14.8%	2.9%	-5.9%	-4.6%	-3.9
CC(C)C[C@H](NC(=O)c1[nH]cnc1C(=O)N[C@@H](C)C(=O)OC(C)(C)C)C(=O)OCc1ccccc1	15.8µM*	?	?	-5.6%	-16.4
CCCC(=O)N(CCN1CCOCC1)c1nc2c(C)ccc(C)c2s1	-31.9%	?	3.5%	4.0%	2.9
CCOc1ccc(C(=O)NCC(=O)OCC(=O)Nc2nnc(-c3ccccc3)o2)cc1	nt	14.6%	nt	-42.7%	-16.1
O=C1NC(=O)/C(=C/c2cccc([N+](=O)[O-])c2)N1	5.6%	3.1%	-1.5%	2.8%	14.9
CCC(C)N(C)Cc1cccc(C2(O)CCN(S(=O)(=O)c3ccc(F)c(C)c3)CC2)c1 (stereo not given)	0.0%	14.6µM*	-24.6%	?	-22.8
CSc1ccc(/C=C/C(=O)N2CCN(c3ccccn3)CC2)cc1	12.6µM*	-6.9%	-27.2%	-2.3%	-27.1
O=C1C(Cl)=C(NS(=O)(=O)c2ccc([N+](=O)[O-])cc2)C(=O)c2ccccc21	-28.7%	2.7%	-13.1%	7.1%	-102.4*
CCCN1C(=O)/C(=C/c2ccc(N3CCCC3)c(C)c2)NC1=S	23.7%	?	-2.9%	?	-25.3
CCOc1ccccc1OCC(=O)NCc1ccco1	-8.4%	16.4µM*	-1.3%	12.8%	-1.0
Fc1ccc(NC(=S)NC2CCN(Cc3ccccc3)CC2)cc1	?	17.1%	-8.1%	-1.6%	4.6
COc1ncc(-c2ccc(N3C(c4ccc([N+](=O)[O-])cc4)=Cc4ccccc4C3CC(C)=O)cc2)cn1 (stereo not given)	nt	nt	nt	nt	7.9
COc1cccc(C(NC(C)=O)c2nc(-c3ccc4ccccc4c3)cs2)c1 (stereo not given)	nt	nt	nt	nt	-6.4
CC(=O)OC[C@H]1O[C@@H](O[C@H]2C[C@]3(C)C(C[C@@H](O)C4C([C@]5(C)CC[C@@H](C(C)(C)O)O5)CC[C@]43C)[C@@]3(C)CC[C@H](O)C(C)(C)C23)[C@H](O[C@@H]2O[C@@H](C)[C@H](O)[C@@H](O)[C@H]2O)[C@@H](O)[C@@H]1O (stereo not given in full)	nt	16.0%	nt	-9.7%[9.22 µM]	2.8
Oc1ccc(-c2cc(-c3ccc(O)cc3)nc(-c3ccccc3)n2)cc1	-15.0%	?	-5.5%	?	-98.3*
NCCCn1c(C(=O)c2ccc(Cl)cc2)c2ccc([N+](=O)[O-])cc2[n+]1[O-]	nt	?	nt	?	-60.1*
C=CCn1c(C)c(C(C)=O)cc(NC(=O)c2ccccc2)c1=O	1.4%	-5.3%	-7.8%	-31.4%	-27.8
CC(=O)n1cc(/C=N/NC(N)=S)c2ccccc21	4.47µM*	0.0%	?	8.9%	-15.3
COc1ccc(CNCCC(c2ccc(F)cc2)c2ccc(OC)cc2)cc1 (stereo not given)	-43.5%	?	-29.7%	?	nt
Cn1c(SCC(=O)NNC(=O)Nc2ccc(Cl)cc2)nnc1-c1ccccc1	1.4%	8.2%	-7.3%	-1.2%	-3.6
CC1CCN(C(=O)c2[nH]cnc2C(=O)N[C@@H](Cc2ccccc2)C(=O)OC(C)(C)C)CC1	?	-19.2%	20µM*	14.0%	21.5
Cc1cccc(N2CCN(C(=S)Nc3ccc4nc(N5CCN(C)CC5)cc(C)c4c3)CC2)c1C	4.47µM*	0.1%	4.47µM*	-2.7%	4.2
SMILES	RORg inh	MCF10A rereplic	Gal4-VP16 FLuc	SW480 rereplic	IL1B secr inh
COC[C@H]1CCCN1[C@H]1CS(=O)(=O)N[C@@H]1COCc1ccccc1	nt	nt	nt	nt	-11.7
COc1ccccc1COC(=O)c1ccc(S(=O)(=O)N2CCOCC2)cc1	nt	0.8%	nt	2.7%	5.4
O=C(Cc1ccc(Cl)cc1)N/N=C/c1ccc(O)c(O)c1	nt	nt	nt	nt	13.5
CCN1C(=O)[C@H]2[C@H]3[C@H](O)[C@H](O)C/C(=N/OCC(C)C)[C@H]3CC[C@@H]2C1=O	-20.1%[10 µM]	nt	2.5%[10 µM]	nt	nt
CCCCCC(O)CCc1n[nH]c(=S)n1-c1ccccc1 (stereo not given)	6.31µM*	8.0%	2.2%	-20.8%	4.0
C=CCN1C(=O)/C(=C/c2ccc(O)c(OC)c2)S/C1=N/c1nccs1	13.0%	18.4µM*	-10.3%	?	-23.9
CCOC(=O)c1c(NC(=O)CSc2nnc(-c3ccco3)o2)sc(C(C)=O)c1C	-24.1%	7.5%	-7.3%	-1.0%	18.0
Cc1ccc(C(=O)NC2CCCc3c2cnn3-c2ccc(F)cc2F)cn1 (stereo not given)	?	nt	2.82µM*	nt	nt
Cc1cc(NS(=O)(=O)c2ccc(NC(=O)c3ccc([N+](=O)[O-])s3)cc2)nc(C)n1	nt	18.4µM*	nt	?	-53.2*
CCn1nc(NC(=O)C(C)C)c2cc3cccc(C)c3nc21	-3.7%	?	-12.2%	8.2µM*	-8.2
COc1cc(NC(=O)C2CC(c3ccc(Cl)cc3)=NO2)cc(OC)c1OC (stereo not given)	19.1%	0.3%	-2.0%	-0.1%	-17.1
CC(=O)c1ccc(-c2ccc(C(=O)Nc3nc(-c4ccccn4)cs3)o2)cc1	nt	16.4µM*	nt	?	160.9
CCCCc1n[nH]c(=S)n1Cc1ccc(C)cc1	5.62µM*	-1.9%	?	-9.8%	26.4
CCCCc1ccc(NC(=O)C2CCCC2)cc1	nt	?	nt	27.5%	-67.4*
O=C1C(=O)N(CCS(=O)(=O)c2ccccc2)c2ccc(Cl)cc21	10.0%	?	3.1%	?	0.0
COc1cc(C(=O)ONC(=O)c2ccc(OC(F)F)cc2)cc(OC)c1OC	-44.4%	-2.2%	?	0.9%	-66.5*
COc1ccc2c(c1)C(=O)C1NC(=O)NC(=O)C1(Br)N2 (stereo not given)	nt	4.7%	nt	-2.6%	18.1
COc1cccc(CNC(=O)[C@@H]2CCCN2C(=O)[C@H]2CCCCN2C(=O)c2ccccc2C)c1	nt	nt	nt	nt	4.5
O=C(c1cc(-c2ccc(Cl)cc2)n(-c2ccc(Cl)c(Cl)c2)n1)N1CCOCC1	2.24µM*	?	?	16.2%	?
O=C(NC1CCCCC1)C1(S(=O)(=O)c2ccc(Cl)cc2)CC1	-8.1%	-4.3%	0.1%	-3.9%	-9.8
CC(=O)OC1CC(C)N(C(=O)c2ccccc2)c2ccc(C)cc21 (stereo not given)	18.2%	9.2%	2.6%	0.5%	-3.4

Bioassay records from PubChem BioAssay.
